# Hits are enriched below; roughly 22% of the tested compounds scored in any of these assays.
# Shiga inhibitor: A qHTS for Small Molecule Inhibitors of Shiga Toxin. Vero cells, Shiga toxin protein synthesis inhibition reporter. 290,000 compounds, 9.2% hits. AID 2315, 2010. inhibition, % at 38.7 µM; in the data active = inhibition mostly above about 28%, no sharp cut-off; inactive = mostly below about 43%; note: 0% is about no effect
# Pf growth 48h: Primary qHTS for delayed death inhibitors of the malarial parasite plastid, 48 hour incubation; P. falciparum luciferase growth in erythrocytes, 48 h; 310,000 compounds, 5.9% hits; Potency, µM (series often up to 28.7 µM), for the others: top-dose activity change, negative = inhibition, hits mostly inhibitors; AID 504832, 2011; note: potency is the fitted concentration of half-maximal effect; % is set by controls: 0 for no effect and ±100 for the full control effect
#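 Firefly luciferase activity from engineered P. falciparum reports growth; inhibitors lower the luminescent signal. Cultures contained 2% hematocrit erythrocytes at 0.1% final parasitemia.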
# LmPK inhibitor: qHTS Assay for Inhibitors of Leishmania Mexicana Pyruvate Kinase (LmPK); Q27686; purified LmPK, Kinase-Glo ATP luminescence, 1 h; Potency, µM (titrated, usually from 57.5 µM), without a hit: at the top dose activity change, negative = inhibition, usual class: inhibitors; 290,000 compounds, 0.37% hits; AID 1721, 2009; note: potency is the fitted concentration of half-maximal effect; % is set by controls: 0 for no effect and ±100 for the full control effect
# Target sequence (Q27686 whole entry, looked up): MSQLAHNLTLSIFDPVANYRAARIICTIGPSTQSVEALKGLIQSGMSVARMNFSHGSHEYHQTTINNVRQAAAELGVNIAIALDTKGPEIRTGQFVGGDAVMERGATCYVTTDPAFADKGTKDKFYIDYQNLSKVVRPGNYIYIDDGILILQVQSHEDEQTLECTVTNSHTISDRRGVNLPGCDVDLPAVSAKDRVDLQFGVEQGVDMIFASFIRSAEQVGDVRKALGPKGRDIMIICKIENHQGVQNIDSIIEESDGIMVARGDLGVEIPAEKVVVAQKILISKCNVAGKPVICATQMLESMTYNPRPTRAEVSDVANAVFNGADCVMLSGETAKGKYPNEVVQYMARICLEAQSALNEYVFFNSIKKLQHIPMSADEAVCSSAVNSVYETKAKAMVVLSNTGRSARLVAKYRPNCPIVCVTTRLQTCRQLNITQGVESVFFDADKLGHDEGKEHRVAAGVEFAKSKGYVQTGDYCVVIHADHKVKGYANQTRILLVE
#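 In 50 mM imidazole pH 7.2 with 7 mM MgCl2, LmPK (0.1 nM) turned over PEP (0.5 mM) and ADP (0.1 mM) for 1 h at room temperature. Luciferase read-out of ATP.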
# Cycloheximide cs: Cycloheximide Counterscreen for Small Molecule Inhibitors of Shiga Toxin; 300,000 compounds, 12% hits; max response, %; cell reporter, cycloheximide protein synthesis inhibition counterscreen; in the data active = max response mostly above about 13%, no sharp cut-off; inactive = mostly below about 14%; note: read at 38.3 µM for the half of the compounds with a filed dose; 0% is about no effect
# Pf growth 96h: Primary qHTS for delayed death inhibitors of the malarial parasite plastid, 96 hour incubation. P. falciparum luciferase reporter growth, 96 h. Potency, µM (series often up to 28.7 µM), inactives show top-dose activity change, negative = inhibition, actives largely listed as inhibitors. 320,000 compounds, 6.9% hits. AID 504834, 2011; note: potency is the fitted concentration of half-maximal effect; % is set by controls: 0 for no effect and ±100 for the full control effect
#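 Two-generation exposure (96 h) targets delayed-death phenotype. Reporter parasites carrying integrated firefly luciferase, in red cells at 2% hematocrit and 0.05% parasitemia final, kept at 37 C, 5% CO2; luminescence loss indicates inhibition.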
# An asterisk follows results filed as active; ? = inconclusive; / = not tested or not shown; + = active, no number; [ ] = remark or other dose. Unless noted, calls come from the whole dose curve; as a rule, active = well fitted inhibition curve with a large enough effect; inconclusive = small, poorly fitted or top-dose-only effect, or another doubt; inactive = no such curve, though single readings can be large or run the other way.
SMILES,Shiga inhibitor,Pf growth 48h,LmPK inhibitor,Cycloheximide cs,Pf growth 96h
COc1ccc(NCc2ccc(OC)c(OC)c2)cc1,17,?,1%,15,70%
CNCC[C@H](Oc1cccc2ccccc12)c1cccs1,-7,13µM*,-2%,-2,6.7µM*
CCOc1ccc(-n2c(SCC(=O)Nc3cc(OC)c([N+](=O)[O-])cc3C)nc3ccccc32)cc1,11,-17%,1%,-3,?
CS(=O)(=O)N(CC(=O)N1CCOCC1)c1ccccc1Br,-1,3%,0%,-3,-18%
Cc1ccc(Cn2ccc(NC(=O)c3cc(C)on3)n2)cc1,52,/,1%,29*,/
Cc1ccc(N2C(=O)CC(Nc3ccc(Cl)c(S(=O)(=O)N(C)C)c3)C2=O)c(C)c1 (stereo not given),-14,0%,-1%,5,8%
CC(C)Cn1c(N)c(C(=O)COC(=O)c2nccnc2N)c(=O)n(C)c1=O,/,?,/,/,-22%
C=CCn1cc(C(=O)NCCCN(CC)CC)c(=O)c2cc(S(=O)(=O)N3CCC(C)CC3)ccc21,-3,?,-3%,-2,10%
Cc1cccc(C)c1NC(=O)C1CCCN1C(=O)Nc1cccc(F)c1 (stereo not given),-3,3%,2%,2,?
CCC(=O)Nc1nc2c(OC)ccc(OC)c2s1,-20,/,0%,-8,-3%
CCCCCCCCNC(=S)NCCN1CCCCC1,-3,8.3µM*,-8%,13,0%
Cc1cc(C)nc(NC(=O)Nc2ccc(F)cc2F)n1,17,36%,0%,13*,92%
CC(C)(C)C1CCc2c(sc(NC(=O)c3cc(C4CC4)on3)c2C#N)C1 (stereo not given),21,/,-1%,-2,2%
Cc1ccc(C2(C)NC(=O)N(CC(=O)Nc3ccc(-c4nc5ccc(C)cc5s4)cc3)C2=O)cc1 (stereo not given),85*,110%,3%,54*,144%
O=C(/C=C/Nc1ccccc1)c1ccccc1,29,/,7.9µM*,27*,7.4µM*
CCSc1nnc2ccc(-c3cccs3)nn12,7,-8%,9%,11,?
O=C(NCCN1CCN(c2ccccc2)CC1)Nc1ccccc1Br,10,-25%,1%,-2,36%
CCCc1nn(C)c(C(=O)Nc2cccc3ccccc23)c1Cl,36*,7%,-1%,12,-18%
CC(C)c1ccc(C(O)c2nc3ccccc3n2C)cc1 (stereo not given),22,?,0%,9,-20%
Cc1ccc2nc(NC(=O)COC(=O)c3ccco3)sc2c1,86*,43%,0%,34*,2%
Cc1ccccc1C(=O)O/N=C(\N)c1cccc([N+](=O)[O-])c1,99*,-35%,-7%,65*,?
O=C(COC(=O)c1ccncc1)c1ccc(Br)cc1,36,0%,2%,-3,22%
COC(=O)CN(c1cc([N+](=O)[O-])ccc1OC)S(C)(=O)=O,-4,-8%,2%,6,15µM*
CC(C)CC(=O)NC(NC(=S)Nc1sc2c(c1C#N)CCCC2)C(Cl)(Cl)Cl (stereo not given),-10,28%,0%,-2,?
O=C1CC(c2ccncc2)c2cc3c(cc2N1)OCCO3 (stereo not given),13,0%,-1%,-5,/
SMILES,Shiga inhibitor,Pf growth 48h,LmPK inhibitor,Cycloheximide cs,Pf growth 96h
CC(C)c1ccc(CNCc2ccccc2)cc1,60*,20%,-2%,32*,-28%
O=C(/C=C/c1ccco1)Nc1nc(-c2ccccn2)cs1,53*,?,11%,49*,?
O=C(COc1ccccc1-c1ccccc1)N/N=C/c1cccc2ccccc12,-2,?,4%,-4,9.3µM*
Cc1cccc(C)c1NC(=O)COC(=O)c1cc[n+]([O-])cc1,/,8%,/,/,14%
OCCN1C2=NCCCN2c2ccccc21,-13,0%,1%,-5,7.4µM*
O=C(CN1CCN(c2ccccn2)CC1)N1c2ccccc2CCc2ccccc21,-2,15µM*,-4%,-4,?
CCN(CC)CC(=O)Nc1c(C)cc(C(C)(C)C)cc1C,40*,-6%,7%,32*,59%
Cc1ccc(NC(=O)c2ccc3snnc3c2)cc1C,74*,105%,-2%,37*,?
Cc1cccc(Nc2ncnc3ccccc23)c1,30,64%,-1%,34*,-20%
O=C(CN1C(=O)C2CC=CCC2C1=O)Nc1ccc(F)cc1F (stereo not given),/,-10%,/,/,5%
CC1CC(C)CN(C(=O)CCCn2c(=O)c3cccn3c3cccnc32)C1 (stereo not given),-1,?,-2%,2,12µM*
Cc1ccc(S(=O)(=O)N[C@H](C(=O)N2CCC(C(=O)N[C@@H](CCC(N)=O)C(=O)O)CC2)C(C)C)cc1,-4,8%,-7%,-3,56%
COc1cc2c(C(=O)Nc3ccccc3F)cn(C)c(=O)c2cc1OC,14,-17%[0.00184 µM],-1%,-4,8.3µM*
O=C(CSc1ccc(-c2ccccn2)nn1)Nc1ccc(F)cc1F,-7,17%,-1%,-2,?
CCn1c(SCC(=O)Nc2ccc(C)cc2)nnc1-c1ccccn1,14,-2%,5%,1,-1%
CS(=O)(=O)Nc1ccc(C(=O)Nc2ccc3c(c2)OCCO3)cc1,55,/,-15%,25*,97%
CCOC(=O)c1sc(NC(=O)CSc2nc3c(cc2C#N)CCCCC3)c(C#N)c1C,10,?,1%,12,1%
Cc1ccc2nc(-c3ccncc3)cc(-c3ccccc3)c2c1,-11,10µM*,3%,-2,9.3µM*
COc1ccc(Cl)cc1NC(=O)CN(C)CC(=O)Nc1cccc(S(=O)(=O)N2CCCC2)c1,/,?,/,/,3.3µM*

# Screening results: PubChem, National Center for Advancing Translational Sciences (NCATS)
